# Screens deposited in PubChem by National Center for Advancing Translational Sciences (NCATS).
# In the library only some 1.6% were active in any assay of this set; here they are far more common.
# IMPase Li cell = membrane-permeable IMPase blocker, potentiated with lithium; CHO-M1 cells, IP1 TR-FRET (IP-One), carbachol + lithium; Potency, µM (highest dose often 59.4 µM), inactives show at the top dose activity, negative = IMPase inhibition, hits mostly inhibitors; 210,000 compounds, 0.35% hits;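 note: IP1 builds up when IMPase is blocked and the TR-FRET signal falls; potency is the fitted concentration of half-maximal effect; plate controls were basal vehicle for no effect and high inhibitor control for full effect; nearly all actives have a fitted effect of over 50% in size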
#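 Readout is a homogeneous TR-FRET IP1 immunoassay (Ex 320, Em 665 and 620), where raised cytosolic IP1 lowers signal. Cells were CHO-M1 treated 30 min at 37C with test compounds plus a little lithium; AC50 values came from Hill-equation fitting.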
# HTT cytoprotect = protects HTT-Q103 PC12 cells, measured by ATP; PC12 HTT-Q103 induced, cytoprotection, ATP luminescence, 40 h; Potency, µM (doses to about 56.4 µM), for the others: cytoprotection (ATP increase), actives largely listed as activators; 230,000 compounds, 0.14% hits; note: potency is the fitted concentration of half-maximal effect; % of control where 0% means no effect; nearly all actives have a fitted effect of over 45% in size
#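 Compounds were screened for protection of PC12 cells against cell death after tebufenozide induction (100 nM final) of mutant Huntingtin exon 1 (Q103) fused to GFP.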
# NPSR antagonist = blocks cAMP signaling of the human neuropeptide S receptor. 220,000 compounds, 1% hits. CHO-NPSR cells, cAMP TR-FRET, antagonist mode. Potency, µM (top dose mostly 38.3 µM), for inactives: top-dose activity change, negative = inhibition, most hits filed as inhibitors. AID 1461; note: potency is the fitted concentration of half-maximal effect; % is set by controls: 0 for no effect and ±100 for the full control effect; nearly all actives have a fitted effect of over 50% in size
# Target sequence (Q6W5P4 whole entry, looked up): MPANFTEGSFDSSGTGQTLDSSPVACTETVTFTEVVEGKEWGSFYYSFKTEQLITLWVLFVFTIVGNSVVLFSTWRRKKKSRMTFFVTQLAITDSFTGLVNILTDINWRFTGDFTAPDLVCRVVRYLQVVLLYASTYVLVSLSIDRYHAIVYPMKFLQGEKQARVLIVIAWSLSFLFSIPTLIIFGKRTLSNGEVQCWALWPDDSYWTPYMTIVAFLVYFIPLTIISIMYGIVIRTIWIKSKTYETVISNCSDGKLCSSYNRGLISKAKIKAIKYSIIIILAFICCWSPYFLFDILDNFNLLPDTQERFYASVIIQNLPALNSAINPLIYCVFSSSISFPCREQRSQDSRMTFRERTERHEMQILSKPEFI
# LMNA splice mod = LMNA splicing modulation. HeLa LMNA splicing GFP/RFP minigene ratio, 48 h. Potency, µM (top dose mostly 46.1 µM), for the others: top-dose ratio change, negative = inhibition, most hits filed as inhibitors. 200,000 compounds, 0.01% hits; active = well fitted inhibition curve with a large enough effect in the signal ratio, with a control signal flat, not every such curve was filed as active; inconclusive = small, poorly fitted or top-dose-only effect, or effect the other way, or a change in a side signal; the % refers to the signal ratio; note: potency is the fitted concentration of half-maximal effect; % is set by controls: 0 for no effect and ±100 for the full control effect
#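 S3 HeLa cells stably expressing lamin A-EGFP splicing minigene plus DsRed2, 600 cells/well, 48 h compound exposure at 37C. Laser-scanning cytometry; analysed as GFP (500-530 nm)/RFP (575-640 nm) total intensity ratio; 0.5% DMSO vehicle.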
# HTT aggregate = mutant huntingtin aggregation inhibition | PC12 HttQ103-GFP aggregates, Acumen cytometry, 40 h | 220,000 compounds, 1.1% hits | Potency, µM (titrated, usually from 46.1 µM), without a hit: top-dose activity change, negative = inhibition, most hits filed as inhibitors | AID 1688; note: potency is the fitted concentration of half-maximal effect; % is set by controls: 0 for no effect and ±100 for the full control effect; nearly all actives have a fitted effect of over 60% in size
#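 Multiplexed with ATP-based cell death, this channel scores GFP aggregates in PC12 cells expressing inducible HTTex1-Q103-GFP. Induction used 100 nM tebufenozide; compounds were tested in concentration series.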
# IMPase inh = IMPase inhibition in cells; 120,000 tested, under 10 active; CHO-M1 cells, IP1 accumulation, HTRF TR-FRET ratio; inhibition (IP1 accumulation), % at 46.1 µM; active = well fitted curve in the direction sought with a large enough effect in the signal ratio, not every such curve was filed as active; inconclusive = small, poorly fitted or top-dose-only effect, or a change in a side signal; inactive = no such curve, though single readings can be large or run the other way; the % refers to the signal ratio;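 note: cells stimulated with carbachol in lithium chloride buffer; plate controls were DMSO basal wells for no effect and reference inhibitor wells for full effect; higher means more IMPase inhibition seen as more IP1 and lower FRET ratio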
# Target sequence (P97697 whole entry, looked up): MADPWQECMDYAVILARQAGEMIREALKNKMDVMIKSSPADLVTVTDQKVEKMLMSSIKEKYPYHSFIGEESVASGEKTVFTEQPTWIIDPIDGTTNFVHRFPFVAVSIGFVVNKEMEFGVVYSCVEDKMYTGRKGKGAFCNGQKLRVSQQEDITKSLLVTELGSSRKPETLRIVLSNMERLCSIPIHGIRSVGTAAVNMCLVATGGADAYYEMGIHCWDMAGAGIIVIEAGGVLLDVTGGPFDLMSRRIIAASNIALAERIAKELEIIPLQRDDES
#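 Carbachol-driven Gq signalling in CHO-M1 cells (2000/well) generates IP1. Compounds that block IMPase raise IP1 and so reduce the FRET signal from Eu-anti-IP1 and d2-IP1 after a 10 min room-temperature lysis.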
# The depositor's hits bear a star; u = inconclusive; x = not tested or not shown; [ ] = dose if it differs, or a comment. Unless noted, calls come from the whole dose curve; as a rule, active = well fitted curve in the direction sought with a large enough effect; inconclusive = small, poorly fitted or top-dose-only effect, or another doubt; inactive = no such curve, though single readings can be large; an effect the other way counts as inactive or inconclusive.
SMILES,IMPase Li cell,HTT cytoprotect,NPSR antagonist,LMNA splice mod,HTT aggregate,IMPase inh
COc1ccc(-c2cccc(C3CC=CC4C3C(=O)N(Cc3ccccc3)C4c3cc(C)ccc3F)c2)cc1 (stereo not given),x,-48.7%[10 µM],-54.2%,x,-35.9%[9.22 µM],x
CC1(C)COC(c2ccc(F)c([N+](=O)[O-])c2)=N1,-28.0%,16.9%[10 µM],16.8%[46.1 µM],u,35.5µM*,1.9
Cc1ccc(NC(=O)c2cc([N+](=O)[O-])ccc2N2CCCC2)cc1,8.6%,-28.6%,-37.4%,x,15.5%,x
Cc1[nH]c2ccc(C(=O)O)cc2c1C,-7.3%[38.3 µM],-26.1%,-22.8%[46.1 µM],0.9%,-0.2%[9.22 µM],5.7
O=C(O)CC1(C(=O)O)CCCCC1,6.2%,21.5%[10 µM],x,x,x,x
CCCCC(=O)Nc1cc2nn(-c3ccc(OC)cc3)nc2cc1C,u,-15.4%,-2.5%[46.1 µM],-5.4%,4.1%,8.0
CC(=O)Nc1ccc(-c2cc(-c3ccc(NC(C)=O)cc3)nc(-c3ccc(NC(C)=O)cc3)n2)cc1,u,-12.6%[10 µM],-27.7%,0.8%,14.6%,x
COc1cc2ncnc(NCc3ccc(C)cc3)c2cc1OC,22.5%[38.3 µM],-19.3%[10 µM],-23.8%[46.1 µM],-10.5%,35.5µM*,-17.6[1.84 µM]
COc1cc(C(CCN2CCN(c3ccccc3)CC2)c2c(OC)cc(OC)c3c(C)cc(=O)oc23)cc(OC)c1OC (stereo not given),x,-30.6%[10 µM],6.31µM*,x,-18.3%[9.22 µM],x
NC(=S)NCCC[C@@H](N)C(=O)O,x,7.3%[1.9 µM],x,x,x,9.2
O=C1N/C(=N\N=C\c2ccccn2)SC1Cc1cccc(SC(F)F)c1 (stereo not given),3.5%[38.3 µM],-77.7%[10 µM],u,u,5.62µM*,7.3
C=CCOC(=O)N[C@H](/C(C(=O)OC)=C(\C)NCc1ccccc1)c1ccc(C)cc1,18.9%,-4.3%,x,x,x,x
C=CC1CO1 (stereo not given),-5.3%,-7.5%,x,x,x,x
COCCn1c(=O)c(C)nc2cnc(Oc3ccc(OC)cc3)nc21,-8.7%,18.0%,x,-2.2%,x,x
Cc1ccc(OCC(=O)N2CCOCC2)c([N+](=O)[O-])n1,x,23.5%[10 µM],4.6%,x,20.0%[9.22 µM],x
O=C1N/C(=N\N=C\c2cccnc2)SC1Cc1ccc(SC(F)F)cc1 (stereo not given),46.4%[38.3 µM],-68.1%[10 µM],u,u,5.62µM*,0.1
COc1ccc(-c2n[nH]c3c2cnc2ccc(F)cc23)cc1,x,x,x,3.7%[46 µM],x,x
COc1ccc2c(c1)-c1nc(/N=C/c3ccccc3O)sc1CC2,-1.4%,14.0%[10 µM],12.1%,-15.5%,-2.0%,x
O=C(CSc1ncn[nH]1)Nc1nc(-c2ccccc2)ns1,24.2%[38.3 µM],2.9%[0.074 µM],-28.4%[46.1 µM],0.8%,22.4µM*,10.3
COc1ccc(/C=C2\CCc3ccccc3C2=O)cc1Cn1nc(C)cc1C,45.9%[38.3 µM],-14.0%,u,-17.8%,25.1µM*,11.1
CN(c1ccccc1)S(=O)(=O)c1ccc(NC(=O)c2ccc(-c3ccccc3)cc2)cc1,18.3%[38.3 µM],-36.9%,-20.8%[46.1 µM],18.3%[0.0737 µM],12.6µM*,2.4
O=C(NC1CCCCCC1)c1ccc2c(c1)sc1nc(-c3ccc(F)cc3)cn12,x,x,x,-2.4%[46 µM],x,x
O=C(NCc1cccnc1)/C(=C/c1ccc(-c2ccc(Cl)cc2)o1)S(=O)(=O)c1ccccc1,17.0%[38.3 µM],-96.8%,10µM*,u,u,16.0
CN(C)c1ccc(-c2ccc3ncnc(-n4ccnc4)c3c2)cc1,5.9%,3.16µM*,x,u,x,x
Cc1cccc(NC(=O)c2cc([N+](=O)[O-])ccc2N2CCCCC2)n1,12.5%,x,10µM*,x,-10.7%,x
SMILES,IMPase Li cell,HTT cytoprotect,NPSR antagonist,LMNA splice mod,HTT aggregate,IMPase inh
CN1/C(=C\C=N\NC(=O)c2cccnc2)C(C)(C)c2ccccc21,10.0%,-31.5%,-28.9%,x,6.31µM*,x
O=c1cc(-c2cccs2)oc2ccc(Cl)cc12,x,-13.0%,-11.1%[46.1 µM],u,6.3%,-28.4
O=c1c2c(nc3c(-c4ccc(Cl)cc4)c[nH]n13)CCCC2,-8.3%[38.3 µM],-58.0%,-16.8%[46.1 µM],u,7.08µM*,-11.4
Cc1nn(C)c(C)c1CN(C)S(=O)(=O)c1ccc2ccccc2c1,13.4%,u,-17.7%[46.1 µM],u,7.94µM*,13.2
CC(C(=O)N1c2ccccc2Sc2ccccc21)n1nnc(-c2cccs2)n1 (stereo not given),33.9%[38.3 µM],-5.5%[10 µM],u,3.3%,3.98µM*,12.7
O=C(CN1CCOCC1)Nc1cccc(Br)c1,17.4%[38.3 µM],9.6%,-5.3%[46.1 µM],-0.8%,3.16µM*,6.7
COC(=O)N1CCC[C@@]2(CCN(Cc3cc(C(F)(F)F)cc(C(F)(F)F)c3)C2)C1,-1.6%,3.7%,x,x,x,x
Cc1cc2cc(CN(Cc3ccc4c(c3)OCO4)Cc3nnnn3C3CCCC3)c(=O)[nH]c2cc1C,19.1%[38.3 µM],-16.1%[10 µM],u,2.3%,-0.3%,0.9
COc1cc2c(cc1OC)C(/C=C/c1ccc(OC)c(OC)c1OC)=NCC2,26.1%,-184.7%,x,x,x,x
CCOC(=O)C1=C(C)N=C2SCCC(=O)N2C1c1ccc(OCc2ccccc2)cc1 (stereo not given),x,x,x,x,x,3.9
O=C(Oc1cc2oc(=O)cc(-c3ccccc3)c2cc1Cl)C1CCCCC1,-39.7%[38.3 µM],-27.2%,1.5%[46.1 µM],u,7.08µM*,-7.4
CC(=O)NC1[C@H](O)C[C@@](O)(C(=O)O)O[C@H]1[C@H](O)[C@H](O)CO (stereo not given in full),x,u,x,x,2.2%,x
FC(F)(F)c1nnc2c(Sc3ccccn3)nc3ccccc3n12,-12.5%[38.3 µM],11.2µM*,-25.1%[46.1 µM],u,x,-6.6
C[n+]1c2n(c3ccccc31)N=C(c1ccccc1)CS2,10.9%,-48.7%,-3.4%,4.7%,10µM*,12.7
CSc1nc(N)nc(SCC(=O)Nc2ccc(Cl)cc2)c1C#N,22.7%[38.3 µM],-13.7%,u,-15.9%,8.1%,5.9
Cc1ccc(NN2C(=O)C=C(c3ccc(Cl)cc3)C2=O)cc1,50.6%[38.3 µM],-78.0%,7.94µM*,u,-97.4%,12.1
N#CC(C#N)=C1C=CC=CN1/C(=C\c1ccco1)C(=O)c1ccccc1,35.5%,u,u,u,3.16µM*,16.4
COc1ccc2c(c1)oc(=O)c1ccccc12,x,-6.9%,-14.9%,u,1.3%,x
COc1c2c(c3c(c1CCC(=O)O)OC(C)(C)C=C3)OC(C)(C)C=C2,2.8%,-12.8%[10 µM],x,x,x,x
CCc1[nH]nc2c1C(c1cccc(OC(=O)N3CCOCC3)c1)C(C#N)=C(N)O2 (stereo not given),5.7%,0.7%[10 µM],-4.5%[46.1 µM],-7.0%,-13.3%,-0.7
Nn1c(SCC(=O)NC2CCCCC2)nnc1-c1ccc(Cl)cc1,3.4%,-1.9%[10 µM],16.3%[46.1 µM],-7.9%,15.3%,u
Cc1cc(-c2ccc(N=Nc3c(S(=O)(=O)O)cc4cc(S(=O)(=O)O)cc(N)c4c3O)c(C)c2)ccc1N=Nc1c(S(=O)(=O)O)cc2cc(S(=O)(=O)O)cc(N)c2c1O,x,-22.5%,x,x,0.02µM*,x
CCCc1nc2ccccc2c(=O)n1/N=C/c1ccccc1O,-7.0%[38.3 µM],-13.8%[0.074 µM],7.5%[46.1 µM],u,10µM*,10.9
